Reference: PubChem BioAssay AID1159580 (chemical genetic matrix, 2015)
Screen size: about 5,500 compounds; about 2,000 (36%) were called active. Inconclusive results (about 18%) are left out. Some of the results follow. A number with no mark means an inactive call. Cut-off read from the data, not from the text of the source: active = normalized growth mostly below about 0.91 (no sharp cut-off); inconclusive = no clear call, values can overlap the other calls; inactive = mostly above about 0.92.

Test: chemical genetic growth profiling, strain panel (AID 1159580);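 note: tested at 20 µM; growth read once vehicle control cultures reached saturation at 30 °C; 1 = growth at the plate median or of vehicle wells; lower values mean less growth of the strain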
Conditions: growth OD
[1] = S. cerevisiae deletion strains, locus YDR150W, strain NUM1, active compounds read low
[2] = S. cerevisiae deletion strains, locus YGR078C, strain PAC10, active compounds read low
[3] = S. cerevisiae deletion strains, locus YJR075W, strain HOC1, active compounds read low
[4] = S. cerevisiae deletion strains, locus YMR263W, strain SAP30, active compounds read low
[5] = S. cerevisiae deletion strains, locus YPL055C, strain LGE1, active compounds read low
[6] = S. cerevisiae deletion strains, locus YDL101C, strain DUN1, active compounds read low
[7] = S. cerevisiae deletion strains, locus YHR030C, strain SLT2, active compounds read low

## Nc1ncnc2c1nc(Br)n2C1OC2COP(=O)(O)O[C@@H]2C1O (stereo partly specified)
S. cerevisiae deletion strains, locus YAL040C, strain CLN3, active compounds read low
  normalized growth: 0.986
[1]
  normalized growth: 0.999
S. cerevisiae deletion strains, locus YER002W, strain NOP16, active compounds read low
  normalized growth: 0.996
[2]
  normalized growth: 1.01
[3]
  normalized growth: 1
[4]
  normalized growth: 0.999
S. cerevisiae deletion strains, locus YNL175C, strain NOP13, active compounds read low
  normalized growth: 0.986
S. cerevisiae deletion strains, locus YNL197C, strain WHI3, active compounds read low
  normalized growth: 1.02
S. cerevisiae deletion strains, locus YNL224C, strain SQS1, active compounds read low
  normalized growth: 0.999
S. cerevisiae deletion strains, locus YOR083W, strain WHI5 (second series), active compounds read low
  normalized growth: 1.02
[5]
  normalized growth: 1.01

## Clc1ccc(N/N=C\c2sccc2Oc2ccccc2)cc1
S. cerevisiae deletion strains, locus YAR019C, strain CDC15, active compounds read low
  normalized growth: 0.971
S. cerevisiae deletion strains, locus YBL105C, strain PKC1, active compounds read low
  normalized growth: 0.979
S. cerevisiae deletion strains, locus YBR135W, strain CKS1, active compounds read low
  normalized growth: 0.966
S. cerevisiae deletion strains, locus YBR136W, strain MEC1, active compounds read low
  normalized growth: 0.963
S. cerevisiae deletion strains, locus YBR160W, strain CDC28, active compounds read low
  normalized growth: 0.965
S. cerevisiae deletion strains, locus YDL017W, strain CDC7, active compounds read low
  normalized growth: 0.974
S. cerevisiae deletion strains, locus YDL028C, strain MPS1, active compounds read low
  normalized growth: 0.968
[6]
  normalized growth: 0.951
S. cerevisiae deletion strains, locus YDL108W, strain KIN28, active compounds read low
  normalized growth: 0.969
S. cerevisiae deletion strains, locus YDL132W, strain cdc53, active compounds read low
  normalized growth: 0.964
S. cerevisiae deletion strains, locus YDL214C, strain PRR2, active compounds read low
  normalized growth: 0.335 (active)
S. cerevisiae deletion strains, locus YDR052C, strain DBF4, active compounds read low
  normalized growth: 0.95
S. cerevisiae deletion strains, locus YDR054C, strain cdc34, active compounds read low
  normalized growth: 0.963
S. cerevisiae deletion strains, locus YDR226W, strain ADK1, active compounds read low
  normalized growth: 0.96
S. cerevisiae deletion strains, locus YDR477W, strain SNF1, active compounds read low
  normalized growth: 0.275 (active)
S. cerevisiae deletion strains, locus YER123W, strain YCK3, active compounds read low
  normalized growth: 0.184 (active)
S. cerevisiae deletion strains, locus YER133W, strain GLC7, active compounds read low
  normalized growth: 0.345 (active)
S. cerevisiae deletion strains, locus YFL009W, strain cdc4, active compounds read low
  normalized growth: 0.968
S. cerevisiae deletion strains, locus YFL029C, strain CAK1, active compounds read low
  normalized growth: 0.959
S. cerevisiae deletion strains, locus YFR003C, strain YPI1, active compounds read low
  normalized growth: 0.975
S. cerevisiae deletion strains, locus YFR019W, strain FAB1, active compounds read low
  normalized growth: 0.313 (active)
S. cerevisiae deletion strains, locus YFR028C, strain CDC14, active compounds read low
  normalized growth: 0.965
S. cerevisiae deletion strains, locus YGR040W, strain KSS1, active compounds read low
  normalized growth: 0.268 (active)
S. cerevisiae deletion strains, locus YGR052W, strain FMP48, active compounds read low
  normalized growth: 0.21 (active)
S. cerevisiae deletion strains, locus YGR092W, strain DBF2, active compounds read low
  normalized growth: 0.115 (active)
[7]
  normalized growth: 0.125 (active)
S. cerevisiae deletion strains, locus YHR079C, strain IRE1, active compounds read low
  normalized growth: 0.474 (active)
S. cerevisiae deletion strains, locus YHR082C, strain KSP1, active compounds read low
  normalized growth: 0.361 (active)
S. cerevisiae deletion strains, locus YHR205W, strain SCH9, active compounds read low
  normalized growth: 0.43 (active)
S. cerevisiae deletion strains, locus YIL147C, strain SLN1, active compounds read low
  normalized growth: 0.969
S. cerevisiae deletion strains, locus YJL095W, strain BCK1, active compounds read low
  normalized growth: 0.125 (active)
S. cerevisiae deletion strains, locus YJL128C, strain PBS2, active compounds read low
  normalized growth: 0.864
S. cerevisiae deletion strains, locus YJL157C, strain FAR1, active compounds read low
  normalized growth: 0.316 (active)
S. cerevisiae deletion strains, locus YJR016C, strain ILV3, active compounds read low
  normalized growth: 0.947
S. cerevisiae deletion strains, locus YJR066W, strain TOR1 (second series), active compounds read low
  normalized growth: 0.423 (active)
S. cerevisiae deletion strains, locus YJR066W, strain TOR1, active compounds read low
  normalized growth: 0.241 (active)
S. cerevisiae deletion strains, locus YKL048C, strain ELM1, active compounds read low
  normalized growth: 0.468 (active)
S. cerevisiae deletion strains, locus YKL067W, strain YNK1, active compounds read low
  normalized growth: 0.303 (active)
S. cerevisiae deletion strains, locus YKL101W, strain HSL1, active compounds read low
  normalized growth: 0.353 (active)
S. cerevisiae deletion strains, locus YKL193C, strain SDS22, active compounds read low
  normalized growth: 0.968
S. cerevisiae deletion strains, locus YKL203C, strain TOR2, active compounds read low
  normalized growth: 0.34 (active)
S. cerevisiae deletion strains, locus YLR113W, strain HOG1, active compounds read low
  normalized growth: 0.275 (active)
S. cerevisiae deletion strains, locus YLR133W, strain CKI1, active compounds read low
  normalized growth: 0.28 (active)
S. cerevisiae deletion strains, locus YLR403W, strain SFP1, active compounds read low
  normalized growth: 0.242 (active)
S. cerevisiae deletion strains, locus YML070W, strain DAK1, active compounds read low
  normalized growth: 0.293 (active)
S. cerevisiae deletion strains, locus YMR001C, strain CDC5, active compounds read low
  normalized growth: 0.972
S. cerevisiae deletion strains, locus YMR205C, strain PFK2 (second series), active compounds read low
  normalized growth: 0.47 (active)
S. cerevisiae deletion strains, locus YMR277W, strain FCP1, active compounds read low
  normalized growth: 0.977
S. cerevisiae deletion strains, locus YNL006W, strain LST8, active compounds read low
  normalized growth: 0.968
S. cerevisiae deletion strains, locus YNL020C, strain ARK1, active compounds read low
  normalized growth: 0.382 (active)
S. cerevisiae deletion strains, locus YNL161W, strain CBK1, active compounds read low
  normalized growth: 0.974
S. cerevisiae deletion strains, locus YNL183C, strain NPR1, active compounds read low
  normalized growth: 0.393 (active)
S. cerevisiae deletion strains, locus YNL207W, strain RIO2, active compounds read low
  normalized growth: 0.969
S. cerevisiae deletion strains, locus YNL222W, strain SSU72, active compounds read low
  normalized growth: 0.966
S. cerevisiae deletion strains, locus YNL307C, strain MCK1 (second series), active compounds read low
  normalized growth: 0.147 (active)
S. cerevisiae deletion strains, locus YOL078W, strain AVO1, active compounds read low
  normalized growth: 0.97
S. cerevisiae deletion strains, locus YOL136C, strain PFK27, active compounds read low
  normalized growth: 0.312 (active)
S. cerevisiae deletion strains, locus YOR061W, strain CKA2, active compounds read low
  normalized growth: 0.19 (active)
S. cerevisiae deletion strains, locus YOR119C, strain RIO1, active compounds read low
  normalized growth: 0.299 (active)
S. cerevisiae deletion strains, locus YOR231W, strain MKK1, active compounds read low
  normalized growth: 0.477 (active)
S. cerevisiae deletion strains, locus YOR329C, strain SCD5, active compounds read low
  normalized growth: 0.978
S. cerevisiae deletion strains, locus YPL031C, strain PHO85, active compounds read low
  normalized growth: 0.295 (active)
S. cerevisiae deletion strains, locus YPL153C, strain RAD53, active compounds read low
  normalized growth: 0.279 (active)
S. cerevisiae deletion strains, locus YPL204W, strain HRR25, active compounds read low
  normalized growth: 0.338 (active)
S. cerevisiae deletion strains, locus YPL209C, strain IPL1, active compounds read low
  normalized growth: 0.977
S. cerevisiae deletion strains, locus YPL256C, strain CLN2, active compounds read low
  normalized growth: 0.275 (active)
S. cerevisiae deletion strains, locus YPR025C, strain CCL1, active compounds read low
  normalized growth: 0.963
S. cerevisiae deletion strains, locus YPR106W, strain ISR1, active compounds read low
  normalized growth: 0.967
S. cerevisiae deletion strains, locus YPR111W, strain DBF20, active compounds read low
  normalized growth: 0.963
S. cerevisiae deletion strains, strain NNK1, active compounds read low
  normalized growth: 0.979
S. cerevisiae deletion strains, strain TSCII, active compounds read low
  normalized growth: 0.966

## O/N=C\c1sccc1Oc1ccccc1
S. cerevisiae deletion strains, locus YAL013W, strain DEP1, active compounds read low
  normalized growth: 0.964
S. cerevisiae deletion strains, locus YBR229C, strain ROT2, active compounds read low
  normalized growth: 0.958
S. cerevisiae deletion strains, locus YCL061C, strain MRC1, active compounds read low
  normalized growth: 0.942
[6]
  normalized growth: 0.926
[1]
  normalized growth: 0.953
S. cerevisiae deletion strains, locus YEL061C, strain CIN8, active compounds read low
  normalized growth: 0.869 (active)
[2]
  normalized growth: 0.952
[7]
  normalized growth: 0.729
S. cerevisiae deletion strains, locus YHR087W, strain rtc3, active compounds read low
  normalized growth: 1.01
S. cerevisiae deletion strains, locus YJL187C, strain SWE1, active compounds read low
  normalized growth: 1.01
S. cerevisiae deletion strains, locus YJR043C, strain POL32, active compounds read low
  normalized growth: 1
[3]
  normalized growth: 0.978
S. cerevisiae deletion strains, locus YLR039C, strain RIC1, active compounds read low
  normalized growth: 0.954
S. cerevisiae deletion strains, locus YLR058C, strain SHM2 (second series), active compounds read low
  normalized growth: 0.997
S. cerevisiae deletion strains, locus YLR085C, strain ARP6, active compounds read low
  normalized growth: 0.911
S. cerevisiae deletion strains, locus YLR262C, strain YPT6, active compounds read low
  normalized growth: 0.931
S. cerevisiae deletion strains, locus YML094W, strain GIM5, active compounds read low
  normalized growth: 0.927
S. cerevisiae deletion strains, locus YMR219W, strain ESC1, active compounds read low
  normalized growth: 0.977
[4]
  normalized growth: 0.968
S. cerevisiae deletion strains, locus YNL128W, strain TEP1, active compounds read low
  normalized growth: 0.98
S. cerevisiae deletion strains, locus YNL153C, strain GIM3, active compounds read low
  normalized growth: 0.905 (active)
S. cerevisiae deletion strains, locus YNL298W, strain CLA4 (second series), active compounds read low
  normalized growth: 0.962
S. cerevisiae deletion strains, locus YNL322C, strain KRE1, active compounds read low
  normalized growth: 0.988
S. cerevisiae deletion strains, locus YNR030W, strain Alg12, active compounds read low
  normalized growth: 0.932
S. cerevisiae deletion strains, locus YOL006C, strain TOP1, active compounds read low
  normalized growth: 0.795
[5]
  normalized growth: 0.98
S. cerevisiae deletion strains, locus YPL241C, strain CIN2, active compounds read low
  normalized growth: 0.917
S. cerevisiae deletion strains, locus YPR135W, strain CTF4, active compounds read low
  normalized growth: 0.648
S. cerevisiae strains, strain wild type, active compounds read low
  normalized growth: 0.953
